# FECH block: inhibitors of human ferrochelatase, primary screen, biochemical, purified FECH, Ni-mesoporphyrin absorbance | Ni-mesoporphyrin absorbance 550 nm | calls only at 10 µM (by protocol) | hit rate 3.3% among 20,000 | AID 1671448, 2021;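 active = enzyme reaction rate more than 3 SD below the solvent-only control wells on the same plate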;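 also: lower slope than DMSO wells means FECH inhibition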
# Target sequence (P22830 whole entry, looked up): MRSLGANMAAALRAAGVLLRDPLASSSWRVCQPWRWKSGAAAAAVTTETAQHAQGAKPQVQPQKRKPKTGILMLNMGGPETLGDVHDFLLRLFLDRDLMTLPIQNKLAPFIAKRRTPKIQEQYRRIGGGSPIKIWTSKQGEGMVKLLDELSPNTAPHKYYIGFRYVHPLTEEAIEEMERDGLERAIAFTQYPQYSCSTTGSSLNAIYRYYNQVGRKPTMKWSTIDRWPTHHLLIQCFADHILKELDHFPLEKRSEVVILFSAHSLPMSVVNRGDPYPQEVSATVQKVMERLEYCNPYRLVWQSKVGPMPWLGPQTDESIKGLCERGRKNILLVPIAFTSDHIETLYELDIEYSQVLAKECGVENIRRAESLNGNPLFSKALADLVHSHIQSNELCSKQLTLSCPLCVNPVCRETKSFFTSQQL
# Starred values were filed as active, the others as inactive; i = inactive; + = active, no number. Many of the other results were omitted from the sample, so hits are more common in it than they were.
SMILES,FECH block
Cc1cnc(NCCN(C)S(C)(=O)=O)nc1N(C)C,i
CC(C)Cc1cc(C(=O)NC(C)c2cn3ncsc3n2)n[nH]1 (centres undefined),i
CC(=O)Nc1ccc(S(=O)(=O)N2CCN(c3nc(C)cc(N4CCCCC4)n3)CC2)cc1,+
CCC1C(=O)N(C)CCN1C(=O)c1cc(COc2ccccc2OC)[nH]n1 (centres undefined),i
CCc1c(C)nc2ncnn2c1Sc1ccc(NC(=O)Nc2ccc(OC)cc2OC)cc1,+
N[C@@H]1c2ccccc2C2(CCN(C(=O)c3nccc4ccccc34)CC2)[C@H]1O,i
O=C(NC1CC1)c1nc[nH]c1C(=O)N1CCC(Cc2ccccc2)CC1,i
Cc1cccc(-c2cc(N3CCN(S(=O)(=O)c4ccc(C)cc4C)CC3)ncn2)c1,i
CCc1cc(CN(C)C2CCN(C(=O)c3ccccn3)CC2)on1,i
CC(C)(C)NC(=O)c1ccccc1NC(=O)CN1c2ccc(F)cc2-c2ccccc2S1(=O)=O,i
Cn1c(=O)n(Cc2ccccc2F)c(=O)c2cnc(-c3cccs3)nc21,i
CCCc1c(C)nc2ncnn2c1Sc1ccccc1NC(=O)c1ccccc1,+
CCC(=O)Nc1ccc(OCC(=O)NCc2cn3c(n2)SCC3)cc1,i
Cc1ccc2nc(C)c(C)c(C(=O)NC(C)Cc3cnccn3)c2c1 (centres undefined),i
Cc1ccn2c(=O)cc(COc3cccc(NC(=O)c4ccco4)c3)nc2c1,+
O=C(CCN1CCOC(C(F)(F)F)C1)Nc1nnc(C2CC2)s1 (centres undefined),i
CC[C@H](C)[C@H](N)C(=O)N1CCC(Cn2cc(-c3ccc(F)cc3)nn2)CC1,i
CCOc1ccc(NC(=O)CN2CCCN(Cc3ccc(F)cc3)S2(=O)=O)cc1,+
CCc1cccc(NC(=O)CN2CCN(Cc3ccccc3C)S2(=O)=O)c1,i
O=C(Nc1nc2n(n1)C(c1ccccc1Cl)C=C(c1ccc(Cl)cc1)N2)c1ccc(F)cc1 (centres undefined),i
COc1ccccc1NC(=O)N1CCC(n2cnc3cccnc32)CC1,i
O=C(NC1CCN(Cc2cccnc2)CC1)c1ccc(CSc2ncn[nH]2)o1,i
CCc1c(C)nc2ncnn2c1Sc1ccc(NC(=O)c2ccc3c(c2)OCO3)cc1,i
Cc1ccc(NC2(C(=O)N3CCNC(=O)C3CCO)CCCC2)cc1 (centres undefined),i
CN(Cc1ncc[nH]1)C(=O)c1cc2c(s1)CCCCC2,i
SMILES,FECH block
COc1ccc(S(=O)(=O)N2CCN(c3nc(C)cc(N4CCN(C)CC4)n3)CC2)cc1OC,i
CCN1C(SCC(=O)N2CCCC2)=NS(=O)(=O)c2ccccc21,+
COc1ccc(C(=O)Nc2cc(C)nn2-c2ncnc3c2cnn3-c2ccc(C)cc2C)c(OC)c1,i
CCCNC(=O)c1[nH]cnc1C(=O)NC1CCc2ccccc21 (centres undefined),i
CCC(=O)NCc1ccccc1-c1ccnc2c1ccn2C,i
CCc1ccc(Cn2c(CNS(=O)(=O)c3ccc(CC)cc3)nc3cccnc32)cc1,i
COc1ccccc1C(=O)N(Cc1nc2nc(C)cc(C)n2n1)c1ccc(C)cc1,i
CCOC(=O)c1cc2n(n1)CC(C)(C(=O)NCCC(C)C)N(c1cc(C)cc(C)c1)C2=O (centres undefined),+
CC(=O)c1cn(CC(=O)NC2CCC(n3cnnc3)CC2)c2ccccc12 (centres undefined),i
O=C(CN1c2ccc(Br)cc2-c2ccccc2S1(=O)=O)NCCC1=CCCCC1,+
C=CCN(c1nc2nc(C)cc(C)n2n1)S(=O)(=O)c1ccc(C)cc1,i
C/C(=C\c1ccccc1)CN1CCCN(C(=O)c2ccco2)CC1,i
O=C(NC1CC1)c1nc[nH]c1C(=O)NCC1CCCCC1,i
CCCc1nnc2sc(C(C)n3cnc4ccccc4c3=O)nn12 (centres undefined),i
C[C@@H](C(=O)N1CCc2c(ncnc2N(C)C)C1)n1cnnn1,i
C=CCNC(=O)COc1nc(CC)nc2onc(-c3ccc(F)cc3)c12,i
CN1CC(=O)N(CC(=O)Nc2ccc3c(c2)OCO3)c2ccccc2C1=O,+
O=c1cc(CN2CCc3ccccc3C2)nc2nc(NCc3ccccc3)[nH]n12,i
CNC(=O)c1ccc(Cn2c(=O)c3cc(OC)c(OC)cc3n(CC(=O)NC3CCCC3)c2=O)cc1,+
CCN(CC)S(=O)(=O)N1CCC(C(=O)Nc2ccc3nc(CCc4ccccc4)[nH]c3c2)CC1,+
Cc1cc(C)n(CCC2CC(=O)Nc3n[nH]c(-c4ccccc4)c32)n1 (centres undefined),i
COc1ccc(NCc2cc(=O)n3[nH]c(NCc4ccc(F)cc4)nc3n2)cc1,i
COc1ccc(Cl)cc1NCc1cc(=O)n2[nH]c(NCc3ccccc3)nc2n1,i
O=S1(=O)CCC(Cn2ccnc2-c2cc(CN3CCCC3)cs2)C1 (centres undefined),i
Cc1cccc(C(C)C)c1NC(=O)CN(C)CCc1cn[nH]c1,i

# Screens (PubChem BioAssay)
